Screens as filed in PubChem.
ALDH1A1 block – qHTS Assay for Inhibitors of Aldehyde Dehydrogenase 1 (ALDH1A1); Aldehyde dehydrogenase 1A1 (Homo sapiens), P00352; Purified ALDH1A1, NADH fluorescence, propionaldehyde substrate; Potency, µM (series often up to 75.3 µM), for the others: at the top dose activity, negative = inhibition, hits mostly inhibitors; actives 7.3% (n = 220,000); AID 1030, 2008; active = well fitted inhibition curve with a large enough effect, not every such curve was filed as active; inconclusive = small, poorly fitted or top-dose-only effect, or another doubt; inactive = no such curve, though single readings can be large or run the other way;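 also: potency is read from the fitted curve at half-maximal effect; plate controls were no enzyme wells and a reference inhibitor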
Target sequence (P00352 whole entry, looked up): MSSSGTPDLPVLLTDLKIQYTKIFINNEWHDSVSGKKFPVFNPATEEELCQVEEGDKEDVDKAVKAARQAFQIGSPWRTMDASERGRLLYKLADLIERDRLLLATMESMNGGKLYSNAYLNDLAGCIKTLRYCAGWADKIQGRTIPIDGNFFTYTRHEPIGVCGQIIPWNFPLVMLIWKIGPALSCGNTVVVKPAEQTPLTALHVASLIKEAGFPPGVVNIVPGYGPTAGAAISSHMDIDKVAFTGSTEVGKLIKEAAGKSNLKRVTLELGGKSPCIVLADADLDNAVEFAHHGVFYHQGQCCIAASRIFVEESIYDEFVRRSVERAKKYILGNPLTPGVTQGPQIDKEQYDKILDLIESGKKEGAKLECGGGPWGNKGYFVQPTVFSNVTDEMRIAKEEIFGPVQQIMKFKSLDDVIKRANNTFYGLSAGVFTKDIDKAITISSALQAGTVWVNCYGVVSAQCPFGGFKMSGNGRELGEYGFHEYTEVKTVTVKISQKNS
IMPase cell inh – qHTS Assay for Identifying the Cell-Membrane Permeable IMPase Inhibitors; Inositol monophosphatase 1 (Rattus norvegicus), P97697; CHO-M1 cells, IP1 accumulation, HTRF TR-FRET ratio; inhibition (IP1 accumulation), % at 46.1 µM; 120,000 tested, under 10 active; AID 901, 2007; active = well fitted curve in the direction sought with a large enough effect in the signal ratio, not every such curve was filed as active; inconclusive = small, poorly fitted or top-dose-only effect, or a change in a side signal; inactive = no such curve, though single readings can be large or run the other way; the % refers to the signal ratio;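 also: cells stimulated with carbachol in lithium chloride buffer; plate controls were DMSO basal wells for no effect and reference inhibitor wells for full effect; higher means more IMPase inhibition seen as more IP1 and lower FRET ratio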
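In this qHTS, compounds (final up to 46 uM) act on CHO-M1 cells that are then activated through the M1 receptor with carbachol, in pH 7.4 buffer containing 50 mM LiCl, for 30 min. IP1 accumulation is quantified by the IP-One immunoassay.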
IMPase Li inh – qHTS Assay for Identifying the Cell-Membrane Permeable IMPase Inhibitors: Potentiation with Lithium | actives 0.35% (n = 210,000) | CHO-M1 cells, IP1 TR-FRET (IP-One), carbachol + lithium | Potency, µM (highest dose often 59.4 µM), inactives show top-dose activity, negative = IMPase inhibition, actives largely listed as inhibitors | AID 1457, 2008;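 also: IP1 builds up when IMPase is blocked and the TR-FRET signal falls; potency is read from the fitted curve at half-maximal effect; plate controls were basal vehicle for no effect and high inhibitor control for full effect; nearly all actives have a fitted effect of over 50% in size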
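Readout is a homogeneous TR-FRET IP1 immunoassay (Ex 320, Em 665 and 620), where raised cytosolic IP1 lowers signal. Cells were CHO-M1 treated 30 min at 37C with test compounds plus a little lithium; AC50 values came from Hill-equation fitting.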
PNC assembly inh – High Content Assay for Compounds that inhibit the Assembly of the Perinucleolar Compartment. activity change (PNC), negative = inhibition, % at 10 µM. actives 3.1% (n = 140,000). PC3M PTB-GFP, PNC prevalence imaging, 16 h; active compounds read low;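 active = readout at or below -70, meaning at least 70% loss of cells showing the perinucleolar compartment, a nuclear body marking cancer cells; inconclusive = readout between -30 and a set limit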;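 also: plate controls were DMSO wells for no effect and camptothecin positive control wells for full effect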
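Compounds are pinned in duplicate onto adhered PC3M cells stably expressing GFP-tagged PTB and incubated 16 h at 37 C. Cells are then fixed, nuclei stained with Hoechst, and PNC-positive cells counted.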
HPGD block – qHTS Assay for Inhibitors of HPGD (15-Hydroxyprostaglandin Dehydrogenase); purified HPGD, NADH fluorescence kinetic, PGE2 substrate; Potency, µM, without a hit: top-dose activity change, negative = inhibition, usual class: inhibitors; actives 4.3% (n = 150,000); active = well fitted inhibition curve with a large enough effect, not every such curve was filed as active; inconclusive = small, poorly fitted or top-dose-only effect, or another doubt; inactive = no such curve, though single readings can be large or run the other way; also: potency is read from the fitted curve at half-maximal effect
Target sequence (P15428 whole entry, looked up): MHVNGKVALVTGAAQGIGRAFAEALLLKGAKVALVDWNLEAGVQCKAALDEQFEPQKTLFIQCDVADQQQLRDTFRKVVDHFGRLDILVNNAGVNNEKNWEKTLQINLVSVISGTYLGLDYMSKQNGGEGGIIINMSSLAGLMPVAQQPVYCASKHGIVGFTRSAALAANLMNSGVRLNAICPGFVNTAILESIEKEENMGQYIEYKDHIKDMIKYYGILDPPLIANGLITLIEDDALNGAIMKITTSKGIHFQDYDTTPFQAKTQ
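NADH formation kinetics: reaction with 30 uM PGE2 and 1 mM NAD+ (final), 20 nM enzyme, Tris-HCl pH 8 with Tween 20, after 15 min compound preincubation at room temperature. Fluorescence change, last versus first of five reads.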
12-hLO inh – qHTS Assay for Inhibitors of 12-hLO (12-human lipoxygenase) | Polyunsaturated fatty acid lipoxygenase ALOX12 (Homo sapiens), P18054 | purified 12-hLO, xylenol orange hydroperoxide absorbance | Potency, µM (doses to about 57.1 µM), without a hit: at the top dose activity change, negative = inhibition, actives largely listed as inhibitors | actives 0.12% (n = 150,000) | AID 1452, 2008; also: potency is read from the fitted curve at half-maximal effect; nearly all actives have a fitted effect of over 55% in size
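Lipoxygenase turnover measured by absorbance at 573 and 405 nm after Fe-XO development. Human 12hLO 150 nM, arachidonate 40 uM, pH 7.0 Hepes buffer with detergent; 15 min compound preincubation, 30 min reaction.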
Active calls of the source: *; ? = inconclusive; . = not tested or not shown; [ ] = dose if it differs, or a comment. A selection: hits, their analogues and other compounds. The true share with any hit is near 11%. Unless noted, calls follow the shape of the dose curve; as a rule, active = well fitted curve in the direction sought with a large enough effect; inconclusive = small, poorly fitted or top-dose-only effect, or another doubt; inactive = no such curve, though single readings can be large; an effect the other way counts as inactive or inconclusive. Unless noted, % is scaled to controls: 0 for no effect and ±100 for the full control effect.

SMILES | ALDH1A1 block | IMPase cell inh | IMPase Li inh | PNC assembly inh | HPGD block | 12-hLO inh
CCCN1C(=O)SC(CC(=O)Nc2cccc3ccccc23)C1=O (centres undefined) | 22.4µM* | . | -2.5% | -24.5 | -4.6% | 0.9%
CCN1CCN(c2nc(C)nc3c2sc(=S)n3C)CC1 | ? | ? | 14.0% | -10.3 | 10µM* | -5.3%
N#Cc1c(/N=C/c2cc3ccccc3s2)sc2c1CCC2 | 25.1µM* | . | 1.9% | ? | -16.6% | 2.5%
COc1ccc(-c2cc(C(=O)N3CCN(C(c4ccccc4)c4ccccc4)CC3)no2)cc1 | -3.3% | 4.2 | 12.2%[38.3 µM] | 24.3 | -10.3% | -0.3%
O=C(CCn1cnc(-c2ccccc2)c1-c1ccccc1)N/N=C/c1ccc(O)cc1 | ? | . | -1.7% | -5.9 | -14.8% | 0.9%
CC(C)C(=O)Nc1ncc(C(F)(F)F)cc1Cl | 10.1% | 9.4 | 0.3%[38.3 µM] | -12.2 | -6.3% | 0.6%
CS(=O)(=O)N1CCc2cc(-c3csc(NC(=O)C(c4ccccc4)c4ccccc4)n3)ccc21 | ? | 1.7 | 16.6%[38.3 µM] | 47.8 | -10.2% | -2.3%
Cn1c(-c2ccc3c(c2)OCO3)cnc1NCc1cccc(Cl)c1 | 14.1µM* | 11.3 | 19.1%[38.3 µM] | 7.1 | ? | -17.3%
O=c1[nH]n2c(=O)c3c([nH]c2c1N=Nc1cccc(Cl)c1)CCC3 | ? | . | 30.1% | ? | 7.08µM* | 2.0%
CCCOc1ccc(N2C(=O)CC(N3CCC(C(=O)OCC)CC3)C2=O)cc1 (centres undefined) | ? | 2.3 | -11.3%[38.3 µM] | 15.8 | -7.1% | -6.0%
COc1ccc(-c2cc(C(=O)O)c3c(C)nn(-c4ccccn4)c3n2)cc1 | ? | -4.7 | -7.3%[38.3 µM] | 47.7 | ? | 1.4%
S=c1[nH]nc(COc2ccccc2)n1/N=C/c1ccncc1 | -10.0% | . | 5.6% | . | . | .
O=C(O)c1ccc(N/N=C/c2ccc(-c3ccccc3)cc2)cc1 | 3.0% | . | 3.1% | . | . | .
CCCOc1nc(N)c(C#N)c(-c2ccccc2F)c1C#N | 1µM* | 4.8 | 26.2%[38.3 µM] | 28.3 | -17.1% | -0.1%
CC(NC(=O)c1ccc(F)cc1)C(c1cccs1)N1CCN(C)CC1 (centres undefined) | 10.6% | -7.5 | -7.1% | -115.7* | -11.9% | 10.9%
COc1ccc(NC(=O)COc2cccnc2[N+](=O)[O-])cc1OC | 7.4% | . | -2.9% | . | . | .
COc1ccccc1CC(=N)N1C[C@@H]2C(=O)CCC(c3ccccc3)(c3ccccc3)[C@@H]2C1 | -15.2% | 11.0 | 22.3% | . | 2.4% | -0.9%
Cc1nc(SCc2ccccc2)c([N+](=O)[O-])[nH]1 | ? | . | -4.6% | -107.3* | -11.1% | -1.9%
CC(C)C[C@@H](CC(=O)N[C@@H](CCC(=O)O)CC(=O)O)NC(=O)[C@@H]1CCCC[C@H]1NC(=O)C[C@H](CCCN)NC(=O)C[C@H](Cc1ccccc1)NC(=O)[C@@H]1CNCC[C@H]1N | -3.8% | . | 30.1% | . | -10.8% | 8.7%
CCCCn1c(SCc2nc3ccccc3s2)nc2ccccc2c1=O | -4.9% | -3.6 | 11.1% | 14.4 | -14.9% | 1.2%
CC/C(C)=N/Nc1cccc([N+](=O)[O-])c1 | 0.1% | -4.9 | 10.3% | 28.6 | -5.6% | ?
CC(C)C(c1nnnn1C1CCCC1)N1CCCc2ccccc21 (centres undefined) | ? | -5.7 | 14.4% | -100.0* | -16.9% | -0.9%
CCN(CC)S(=O)(=O)c1cc(NC(=O)COC(=O)Cn2cnc3ccccc32)ccc1C | 20µM* | . | -1.7% | -24.2 | -8.0% | 1.1%
O=C(CN1CCN(c2ccc(O)cc2)CC1)Nc1cc(S(=O)(=O)N2CCCC2)ccc1Cl | 14.1µM* | . | 2.2% | . | . | .
O=C(OCc1nc2ccccc2s1)c1ccc(Br)s1 | -4.1% | -3.5 | -3.1%[38.3 µM] | ? | 15.8µM* | 2.0%
SMILES | ALDH1A1 block | IMPase cell inh | IMPase Li inh | PNC assembly inh | HPGD block | 12-hLO inh
c1ccc(-c2nnc3sc(CN4CCc5ccccc54)cn23)cc1 | ? | 7.2 | 5.9% | 142.5 | 11.2µM* | -11.0%
Cc1cc(-n2c(C)cc(C(=O)CN3C(=O)NC4(CCCC4)C3=O)c2C)no1 | 3.0% | 11.1 | -4.1% | -116.9* | 0.1% | -0.3%
CCc1ccc(NC(=O)CSC2=C(C#N)C(c3ccco3)C3=C(CCCC3=O)N2)cc1 (centres undefined) | ? | 0.8 | 10.8%[38.3 µM] | -1.4 | -7.7% | -6.7%
O=C1NC2(CCCCC2)C(=O)N1/N=C/c1ccccc1Br | 4.47µM* | . | 2.0% | . | . | .
Cc1ccc(N=C2NC(=O)S/C2=C\c2ccco2)cc1 | 0.0% | 3.1 | -9.7% | 0.9 | 22.4µM* | ?
C[C@@H]1CCC2[C@@H](C)[C@@H](O)O[C@@H]3O[C@@]4(C)CC[C@@H]1[C@@]23OO4 (some centres undefined) | ? | . | -5.4% | . | -14.0% | 5.5%
CCc1nnc2c(NCc3cccc(OC)c3)nc3ccccc3n12 | . | -6.4 | . | . | . | .
COCCNC(=O)C(C)Oc1ccc(Cl)cc1Cl (centres undefined) | 10.5% | 2.9 | 0.6%[38.3 µM] | 40.2 | 31.6µM* | 5.1%
NC(=S)N=Nc1c(O)n(Cc2ccc(Br)cc2)c2ccccc12 | 3.55µM* | 1.1 | -1.0% | -16.4 | -5.5% | 1.6%
O=C(c1cc(-c2ccc(Cl)c(Cl)c2)on1)N1CCCC1 | 13.2% | -3.0 | 63.5%[38.3 µM] | 10.1 | -10.4% | -5.8%
O=C(Nc1ccccn1)c1ccc2c(c1)S(=O)(=O)c1ccccc1C2=O | 15.8µM* | . | 3.2% | 62.0 | -15.7% | -3.6%
COc1ccccc1NC=C1C(=O)OC2(CCCCC2)OC1=O | 0.0562µM* | 2.3 | 1.6%[38.3 µM] | 5.5 | ? | -8.0%
S=C1SCN(C2CCCCCCCCCCC2)CN1C1CCCCCCCCCCC1 | 0.3%[13.5 µM] | . | 18.8% | . | -4.5% | 2.4%[11.4 µM]
COCCCn1c(SCc2cc(=O)[nH]c3ccccc23)nnc1-c1ccco1 | ? | 25.1 | 5.9%[38.3 µM] | 6.9 | 5.2% | -11.8%
Cc1c(CCOC(=O)c2cc([N+](=O)[O-])cc([N+](=O)[O-])c2)sc[n+]1CC(=O)c1ccc(Br)cc1 | 2.51µM* | . | 15.0% | . | . | .
CCOC(=O)N1CCN(C(=O)c2ccc3c(=O)n(CC4CCCO4)c(=S)[nH]c3c2)CC1 (centres undefined) | 14.1µM* | 16.5 | -16.4%[38.3 µM] | -13.4 | -4.7% | 1.2%
COc1cccc(-c2nn3c(-c4ccco4)nnc3s2)c1 | 3.55µM* | -7.2 | 11.2µM* | -14.2 | ? | -20.1%
CSc1nc2nc3c(cn2n1)C(=O)CC(c1ccccc1)C3 (centres undefined) | ? | 7.9 | 1.9%[38.3 µM] | 24.3 | -21.2% | -3.7%
